Drawing on PubChem BioAssay AID463173 (ICCB-Longwood Screening Facility, Harvard Medical School, 2010), this text covers survival for 96 molecules.

Hit rate of the full screen: of about 52,000 compounds, about 1,700 (3.3%) were called active. No stated cut-off is given here; in the data, active means survival mostly below about 52% (no sharp cut-off); inactive means mostly above about 56%. Only a selection was taken, and actives are over-represented in it overall.

The test system of this assay is Wild type. Briefly: S. aureus survival, RN4220 and DeltatarO strains – OD600, teichoic acid synthesis inhibitors, primary screen (AID 463173). Conditions: S. aureus RN4220 wild type/DeltatarO growth, OD600, 18 h, hits give low values, screened at 18.75 µg/mL (by protocol).
In the case of `Cc1cccn2c(=O)c(C(=O)N3CCN(c4ccccc4)CC3)cnc12`, the survival was 22% (inactive). Consider `CC(=O)NC1CC(=O)N(c2ccc3c(c2)OCCO3)C1` (stereo unspecified), for which the survival is 66% (inactive). Regarding `Fc1ccc(Nc2nc(SCc3ccc(Cl)cc3)nc3ccccc23)cc1`, the survival is 90% (inactive). Consider `CCCN(C(=O)c1sc2nc3n(c(=O)c2c1C)CCCC3)c1ccccc1C`, for which the survival was 80% (inactive). The same measure for `Cc1ccc(NCc2nc3ccccc3n2CCOc2ccccc2)cc1`: -20% (active); for `CC(=O)c1ccc(C(=O)N(Cc2cccnc2)c2nc3c(C)c(C)ccc3s2)cc1`: -3% (active).

For `Nc1nc2cc3c(cc2s1)OCCO3`, the survival is 113% (inactive). Regarding `CCCOc1ccc(C2C(=O)N(C3CCCCCC3)CC(=O)N2CCC2=CCCCC2)cc1OC` (stereo unspecified), the survival is 123% (inactive). Regarding `Cc1ccc(Cl)cc1N1CCN(C(=O)c2ccc3nc(N4CCC(C)CC4)sc3c2)CC1`, the survival was 16% (inactive). Consider `CCc1ccc(S(=O)(=O)Nc2cc3c(cc2C)n(C)c(=O)c(=O)n3C)cc1`, for which the survival is 57% (inactive). Consider `CC(C)NC(=O)CSc1cn(CC(=O)N2CCCCCC2)c2ccccc12`, for which the survival was 95% (inactive). The value for `Cc1ccc(N2C(=O)SC(N(CC(=O)O)c3ccccc3)C2=O)cc1` (stereo unspecified) was 112% (inactive); that for `COc1ccc(NC(=O)c2oc3ccccc3c2NC(=O)Cc2cccs2)cc1` was 90% (inactive). The same measure for `COc1ccc(C)cc1NC(=O)CN1C(=O)CSc2ccc(S(=O)(=O)N3CCCC3)cc21`: 93% (inactive).

For the molecule `CN1CCN(C(c2ccccc2Cl)c2sc3nc(-c4ccco4)nn3c2O)CC1` (stereo unspecified), the survival is 129% (inactive). As for `O=C(c1cccs1)c1cn(CCOc2ccccc2Cl)c2ccccc12`, the survival is 80% (inactive). The value for `Cc1ccc2nc(NC(=O)CSc3nccn3Cc3ccc(Cl)cc3)sc2c1` was 72% (inactive).

For `O=C(Cc1ccccc1)Nc1sc2c(c1C(=O)Nc1cccc(Cl)c1)CCCCC2`, the survival is 91% (inactive). In the case of `CCc1ccc(NC(=O)CN2C(=O)C3(SCC(=O)N3c3ccc(F)c(F)c3)c3ccccc32)cc1` (stereo unspecified), the survival is 125% (inactive). `CCOC(=O)c1c(-c2ccccc2)oc2ccc(NS(=O)(=O)c3ccc(C)cc3)cc12`: the survival was 28% (inactive). In the case of `COc1ccc(OC)c(C2Nc3c(C)cc(C)cc3-c3cc(C)nn32)c1` (stereo unspecified), the survival was -14% (active). With `CCOC(=O)c1cnc2ccccc2c1Nc1ccc(N2CCOCC2)cc1`, the survival is 68% (inactive).

For the molecule `CS(=O)(=O)n1c(=O)sc2ccccc21`, the survival is 121% (inactive).

Consider `O=C(c1ccc2c(c1)N(Cc1ccccc1F)C(=O)c1ccccc1S2=O)N1CCCCC1` (stereo unspecified), for which the survival was 89% (inactive). `COc1ccc(-n2ncc3c(NC(C)(C)CO)ncnc32)cc1`: the survival was 59% (inactive). The value for `COc1ccc(-c2nc(CSCC(=O)NCCc3ccccc3)c(C)o2)cc1` was 95% (inactive); that for `CCOc1ccc(CC(=O)NCCc2csc3nc(-c4ccccc4F)nn23)cc1` was 119% (inactive). In the case of `COC(=O)c1cc2c(cc1NC(=O)c1cnn(-c3ccccc3)c1-n1cccc1)OCO2`, the survival is 80% (inactive).

With `COc1ccc(CNCCC(c2ccc(C)cc2)c2ccco2)cc1` (stereo unspecified), the survival was 72% (inactive). Turning to `O=C1C(=O)N(C2CCN(C(=O)c3cccc(Cl)c3)CC2)CCN1Cc1ccc(F)cc1`, the survival is 77% (inactive). The value for `CCCCn1c(CCCNC(=O)c2cccc(C)c2)nc2ccccc21` was 73% (inactive); that for `CCN(CC)c1ccc(C(=O)N2CCC(c3ccncc3)CC2)cc1` was 85% (inactive). The same measure for `CCN(C(=O)c1sc2nc3n(c(=O)c2c1C)CCCCC3)c1ccc(OC)cc1`: 83% (inactive); for `O=C(CC1COc2ccccc2O1)NCc1ccccc1` (stereo unspecified): 105% (inactive). For the molecule `Cc1ccc(NC(=O)c2cc(S(=O)(=O)NC3CCCCC3)ccc2F)cc1Cl`, the survival was -6% (active). The value for `CCOC(=O)c1c(Nc2ccc(O)cc2)nnc(-c2ccccc2)c1-c1ccccc1` was 96% (inactive).

In the case of `Cc1cc(C)cc(-n2c(SCC(=O)N3CCCC3)nc3c([nH]c4ccccc43)c2=O)c1`, the survival is 69% (inactive).

With `CCOc1ccc(-c2cn3c(n2)sc2cc(C(=O)NCCCN(CC)CC)ccc23)cc1`, the survival was 2% (active). The same measure for `N#Cc1ccc(S(=O)(=O)N2CCC(Oc3cccc(C(F)(F)F)c3)CC2)cc1`: 84% (inactive); for `Cc1cccc(C)c1NC(=O)CSc1ncc2c(n1)-c1ccc(Cl)cc1N(Cc1ccccc1)S2(=O)=O`: -2% (active); for `Cc1ccc(C(=O)c2cn(Cc3ccc(Cl)cc3)c3nc(C)ccc3c2=O)cc1`: 53% (inactive). The same measure for `CCCCOc1ccc(C(=O)N(Cc2nc(-c3ccc(Cl)cc3)no2)C(C)C)cc1`: 85% (inactive); for `Cc1cccc(N2CCN(C(=O)c3noc4c3COc3ccc(C)cc3-4)CC2C)c1` (stereo unspecified): 80% (inactive); for `Cc1c(C(=O)Nc2ccc(F)c(Cl)c2)oc2ccc(S(=O)(=O)N(C)C3CCCCC3)cc12`: 99% (inactive). As to `CCOc1ccc(S(=O)(=O)NCC(c2ccc(N(C)C)cc2)N2CCc3ccccc32)cc1` (stereo unspecified), the survival was 22% (inactive).

On to `CCOc1ccccc1CNCCNC(=O)c1nonc1N`, for which the survival is 128% (inactive).

For `O=C(Nc1cccc(C(F)(F)F)c1)Nc1ccc2snnc2c1`, the survival was 29% (active). On to `O=C(Cn1c(SCC(=O)Nc2ccc(F)cc2)nc2ccccc21)NCc1ccc(F)cc1`, for which the survival is 63% (inactive). The same measure for `CCCC(=O)Nc1cccc(-c2nc3ncccc3o2)c1`: 88% (inactive); for `COc1nc(-c2ccc(C)cc2)ccc1-c1noc(-c2ccccc2Br)n1`: 2% (active); for `O=C(Cn1c(C(=O)NC2CCCCC2)cc2sccc21)c1ccccc1`: 136% (inactive). The value for `COc1ccc(-c2cc(C(F)(F)F)nc(SCC(=O)N3CCCCC3)n2)cc1` was 97% (inactive); that for `CCOCCCNC(=O)c1ccc2c(=O)n(CCc3ccccc3)c(=O)[nH]c2c1` was 79% (inactive). The value for `CCOC(=O)c1scc(-c2ccc(C)cc2)c1S(=O)(=O)Nc1ccc(F)c(F)c1` was 72% (inactive); that for `C=CCc1cccc2cc(-c3nc4ccc(C)cc4[nH]3)c(=O)oc12` was -3% (active); that for `CCN(C(=O)Cc1nc(-c2ccc(OC)cc2)no1)c1cccc(Cl)c1` was 84% (inactive).

With `CCOc1ccc(Cn2c(CNS(=O)(=O)c3ccc(CC)cc3)nc3cccnc32)cc1`, the survival is 69% (inactive). The value for `COc1ccc2c(c1)-c1nc(NC(=O)c3ccc(C)cc3)sc1CC2` was 14% (active); that for `Cc1oc2ccc(O)c(CN(C)Cc3ccccc3)c2c1C(=O)Nc1ccccc1` was 105% (inactive). Regarding `COc1ccc(Nc2nn(-c3ccc(OC(F)(F)F)cc3)nc2C(C)=O)cc1`, the survival was 95% (inactive).

As for `COCCNc1ccc2cc(S(=O)(=O)N3CCCCC3)ccc2n1`, the survival is 56% (inactive). The value for `CCOC(=O)c1c(Oc2ccc(C(=O)OC)cc2)nnc(-c2ccccc2)c1-c1ccccc1` was 87% (inactive); that for `CCCCC(=O)Oc1ccc2oc(-c3ccc(OC)cc3)cc(=O)c2c1` was 69% (inactive). `COC(=O)c1cc2oc(C)cc2n1Cc1ccc(Br)cc1F`: the survival was 48% (inactive). `O=C(COc1ccccc1)Nc1c(C(=O)N2CCN(c3ccc(F)cc3)CC2)oc2ccccc12`: the survival was 74% (inactive). Consider `Cn1cnnc1SC1CCCCC1NS(=O)(=O)c1ccc(Cl)cc1` (stereo unspecified), for which the survival was 103% (inactive).

As for `Cn1c(=O)c2c(-c3ccccc3)n3c(c2n(C)c1=O)C(c1ccccc1[N+](=O)[O-])Nc1ccccc1-3` (stereo unspecified), the survival is 76% (inactive). `Cc1cccc(OCC(=O)Nc2cccc(-c3nc4ccccc4s3)c2)c1`: the survival is 5% (active). With `CCOC(=O)c1ccccc1NC(=O)CCc1nc(-c2ccc(C)cc2)no1`, the survival was 27% (inactive). The same measure for `Cc1cc(C)cc(Nc2cc(-c3ccccc3)nc(C)n2)c1`: 10% (active). Regarding `COc1ccc(CNC(=O)c2ccc3nc(CCc4ccccc4)oc3c2)c(OC)c1`, the survival is 131% (inactive). Regarding `CCCSCCCNC(=O)c1cc2n(n1)CCCN(Cc1ccc(C)cc1)C2=O`, the survival was 113% (inactive). The same measure for `Cc1cc(C)cc(NS(=O)(=O)c2ccc3[nH]cc(C(=O)N(C)Cc4ccccc4)c(=O)c3c2)c1`: 111% (inactive); for `CCOC(=O)c1c(NC(=O)c2ccccc2OCC)sc2c1CCC(CC)C2` (stereo unspecified): -1% (active). The value for `Cc1ccc(Cl)cc1NC(=O)CN1C(=O)c2cccc3cccc1c23` was 71% (inactive); that for `Cc1cn2c(=O)cc(COC(=O)c3ccc(NC(=O)COc4ccccc4F)cc3)nc2s1` was 85% (inactive). The same measure for `Cc1ccc(NC(=O)Nc2nnc(N(C)Cc3ccccc3)s2)cc1`: 101% (inactive). With `CC(=O)N1CCCc2cc(S(=O)(=O)N3CCCC(C(=O)Nc4ccc(C)c(F)c4)C3)ccc21` (stereo unspecified), the survival was 73% (inactive). In the case of `COc1ccc(OC)c(Nc2ncnc3c2cnn3-c2ccc(C)cc2)c1`, the survival is 14% (active). As to `Cc1nn2c(C)c(C(=O)NCc3ccc(OC(C)C)cc3)cnc2c1-c1ccc(F)cc1`, the survival is 76% (inactive). The same measure for `COc1ccc(Cl)cc1NCc1nnc2n1CCCCC2`: 0% (active). The value for `Cc1ccc2cc(C#N)c(SCC(=O)NCc3ccco3)nc2c1` was 103% (inactive). For the molecule `CC(C)OCCCNc1ncnc2sc3c(c12)CCCC3`, the survival was 79% (inactive).

As to `CCOc1ccc(NC(=O)c2cc3c(C)nn(-c4ccccc4)c3s2)cc1`, the survival is 78% (inactive).

Consider `CCC(C)Nc1ncnc2c1cnn2-c1ccc(F)cc1` (stereo unspecified), for which the survival is 71% (inactive). The same measure for `CCOc1ccccc1CN1CCc2nc(N3CCN(c4ccccc4F)CC3)ncc2C1`: -6% (active).

Turning to `COc1ccccc1CNC(=O)c1ccc(Cn2c(SCc3ccccc3)nc3cccnc32)cc1`, the survival was 10% (active).

As to `CCc1ccccc1NC(=O)CSc1nnc(CC)c(CC)n1`, the survival was 74% (inactive). The same measure for `CC(C)c1ccc2oc(-c3cc(NC(=O)c4cccs4)ccc3Cl)nc2c1`: 7% (active); for `Cn1cnc2c(=O)oc3ccc(S(=O)(=O)N4CCN(c5ccccc5)CC4)cc3c21`: 87% (inactive); for `Fc1ccc(Nc2c(-c3ccccn3)nc3ccc(Cl)cn23)cc1`: 73% (inactive). The same measure for `Cc1nn(C(=O)c2cccc(F)c2)c(C)c1S(=O)(=O)N1CCCCCC1`: 84% (inactive); for `CCc1ccc(-c2cc(C)no2)cc1S(=O)(=O)Nc1ccc(Cl)cn1`: -1% (active). The value for `CCCCCCn1c(/C=C/c2ccccc2)nc2ccccc21` was 0% (active); that for `CCc1cccc(C)c1NC(=O)CCS(=O)(=O)c1cc(Br)cc2c1N(C(=O)C1CC1)CC2` was 85% (inactive); that for `O=C(CSc1nnc(-c2ccc(Br)cc2)n1-c1ccccc1)c1ccccc1` was 97% (inactive).
